PubChem BioAssay (NCI)
Compounds without any hit were thinned out: in the full panel of roughly 83,000, 20% have a hit.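 Activity criterion: percent growth below 10, measured after cells in 96-well plates were exposed to a single compound concentration for 48 hours.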 Active and inactive are the calls of the source.

Columns and labels:
Assay in all cases: NCI-60 one-dose screen, 48 h (100 = growth as untreated, 0 = no growth, -100 = all killed)
Conditions in all cases: 10 µM unless noted
NCI-H23 lung = tested on: NCI-H23 lung
NCI-H226 lung = tested on: NCI-H226 lung
NCI-H322M lung = tested on: NCI-H322M lung
HOP-62 NSCLC = tested on: HOP-62 NSCLC
NCI-H460 lung = tested on: NCI-H460 lung
HOP-92 NSCLC = tested on: HOP-92 NSCLC
NCI-H522 lung = tested on: NCI-H522 lung
A549/ATCC NSCLC = tested on: A549/ATCC NSCLC
786-0 renal = tested on: 786-0 renal
COLO 205 colon = tested on: COLO 205 colon

Measured: growth

COc1cccc2nc(Nc3cccc(NC(=O)c4cc(N5CCOCC5)cc(C(F)(F)F)c4)c3)ccc12
inactive: NCI-H23 lung 78.4% | NCI-H226 lung 47.8% | NCI-H322M lung 68.6% | HOP-62 NSCLC 78.6% | NCI-H460 lung 49.2% | HOP-92 NSCLC 47.9% | NCI-H522 lung 81.3% | A549/ATCC NSCLC 37.3% | 786-0 renal 65.8% | COLO 205 colon 62.5%

COc1ccc(Nc2ncccc2C(=O)NCc2cn(Cc3cc(OC)cc(OC)c3)nn2)cc1
inactive: NCI-H23 lung 103% | NCI-H226 lung 98.3% | NCI-H322M lung 105% | HOP-62 NSCLC 81.9% | NCI-H460 lung 98.3% | HOP-92 NSCLC 93.2% | NCI-H522 lung 79.4% | A549/ATCC NSCLC 89.5% | 786-0 renal 95.3% | COLO 205 colon 114%

OC(c1cc(-c2ccc(C(F)(F)F)cc2)nc(-c2ccc(C(F)(F)F)cc2)c1)C1CCCCN1 (stereo not given)
active: NCI-H23 lung -60.2% | NCI-H226 lung -71.2% | NCI-H322M lung -79.5% | HOP-62 NSCLC -86.9% | NCI-H460 lung -67.7% | HOP-92 NSCLC -81.9% | NCI-H522 lung -78.7% | A549/ATCC NSCLC -84.4% | 786-0 renal -75.4% | COLO 205 colon -79.6%

COc1ccc(NC(=O)c2ccc(C(F)(F)F)nc2Nc2ccc(Cl)cc2C)cc1Cl
inactive: NCI-H226 lung 26.7% | NCI-H322M lung 45.8% | HOP-62 NSCLC 32.4% | NCI-H522 lung 18.9% | A549/ATCC NSCLC 14.2% | 786-0 renal 17%
active: NCI-H23 lung 3.83% | NCI-H460 lung 7.62% | HOP-92 NSCLC -8.93% | COLO 205 colon -14.5%

NC(=S)N/N=C(/c1cccs1)C1CC1
inactive: NCI-H23 lung 101% | NCI-H226 lung 90.5% | NCI-H322M lung 93% | HOP-62 NSCLC 91.8% | NCI-H460 lung 106% | HOP-92 NSCLC 107% | NCI-H522 lung 87.4% | A549/ATCC NSCLC 63.6% | 786-0 renal 105% | COLO 205 colon 105%

O=C(CI)NCCNc1cccc2c(S(=O)(=O)O)cccc12
inactive: NCI-H23 lung 95.1% | NCI-H226 lung 103% | NCI-H322M lung 98% | HOP-62 NSCLC 107% | NCI-H460 lung 105% | HOP-92 NSCLC 102% | NCI-H522 lung 107% | A549/ATCC NSCLC 110% | 786-0 renal 101% | COLO 205 colon 105%

O=C(OCc1ccc2c(Cl)cc(Cl)c(O)c2n1)c1cc2ccccc2[nH]1
active: NCI-H23 lung -54.4% | NCI-H226 lung -73.7% | NCI-H322M lung 8.26% | HOP-62 NSCLC -35.1% | NCI-H460 lung -75% | HOP-92 NSCLC -77.3% | NCI-H522 lung -73.8% | A549/ATCC NSCLC -54.2% | 786-0 renal -78.6% | COLO 205 colon -87.1%

Cc1cc(O)c(C2=NN(c3ccc(S(N)(=O)=O)cc3)C(c3ccc(Cl)cc3)C2)c(C)c1Cl (stereo not given)
active: NCI-H460 lung 3.35%
inactive: NCI-H23 lung 78.8% | NCI-H226 lung 106% | NCI-H322M lung 75.3% | HOP-62 NSCLC 84.3% | HOP-92 NSCLC 21.3% | NCI-H522 lung 57.7% | A549/ATCC NSCLC 33.2% | 786-0 renal 43.3% | COLO 205 colon 30.8%

CC(=O)O[C@H]1[C@H](CC#CC#CC[C@@H]2C[C@]3(C)[C@H]4CC=C5[C@H]6[C@@H](C)[C@H](C)CC[C@]6(C(=O)NCCN(CCN)CCN)CC[C@@]5(C)[C@]4(C)CC[C@H]3C(C)(C)[C@H]2OC(C)=O)C[C@]2(C)[C@H]3CC=C4[C@H]5[C@@H](C)[C@H](C)CC[C@]5(C(=O)NCCN(CCN)CCN)CC[C@@]4(C)[C@]3(C)CC[C@H]2C1(C)C
inactive: NCI-H23 lung 11.9% | NCI-H226 lung 69.5% | NCI-H322M lung 63.3% | HOP-62 NSCLC 87.1% | NCI-H460 lung 80.5% | HOP-92 NSCLC 48.6% | NCI-H522 lung 15.2% | A549/ATCC NSCLC 43% | 786-0 renal 82.8% | COLO 205 colon 78%

Oc1[nH]c2ccccc2c1/C=c1/ccc2c(c1)N=C(c1ccc(C(F)(F)F)cc1)N=2
inactive: NCI-H23 lung 67% | NCI-H226 lung 89.6% | NCI-H322M lung 76.8% | HOP-62 NSCLC 71.6% | NCI-H460 lung 41.1% | HOP-92 NSCLC 57.4% | NCI-H522 lung 40.7% | A549/ATCC NSCLC 50% | COLO 205 colon 78.8%
active: 786-0 renal 6.1%

CC(=O)c1c(O)c(C)c(O)c2c1OC1=CC(=O)/C(=C(/C)N)C(=O)C12C (stereo not given)
inactive: NCI-H23 lung 89.8% | NCI-H226 lung 73.8% | NCI-H322M lung 97.3% | HOP-62 NSCLC 94.9% | NCI-H460 lung 98.2% | HOP-92 NSCLC 99.7% | NCI-H522 lung 77.6% | A549/ATCC NSCLC 83% | 786-0 renal 98.3% | COLO 205 colon 95.8%

CCOC(=O)C(Nc1ccccc1)C(=O)OCC
inactive: NCI-H23 lung 108% | NCI-H226 lung 99.6% | NCI-H322M lung 88.1% | HOP-62 NSCLC 101% | NCI-H460 lung 115% | HOP-92 NSCLC 72.9% | NCI-H522 lung 102% | A549/ATCC NSCLC 100% | 786-0 renal 110% | COLO 205 colon 119%

CCN(C)CCCOc1ccc(/C(=C(\C)Cc2cccc(OC)c2)c2ccc(OC(C)=O)cc2)cc1
inactive: NCI-H23 lung 93.9% | NCI-H226 lung 86.2% | NCI-H322M lung 98.5% | HOP-62 NSCLC 97% | NCI-H460 lung 105% | HOP-92 NSCLC 99.2% | NCI-H522 lung 94.3% | A549/ATCC NSCLC 104% | 786-0 renal 101% | COLO 205 colon 107%

CC(C)=CCC[C@H](C)c1ccc(C)c2c1OCN(CCO)C2
inactive: NCI-H23 lung 81.7% | NCI-H226 lung 91.2% | NCI-H322M lung 104% | HOP-62 NSCLC 80.4% | NCI-H460 lung 96% | NCI-H522 lung 78.1% | A549/ATCC NSCLC 82.4% | 786-0 renal 61% | COLO 205 colon 119%
active: HOP-92 NSCLC 4.21%
